According to PubChem BioAssay AID624267 (The Scripps Research Institute Molecular Screening Center, 2012):
Among all 360,000 compounds or so, about 1,400 (0.39%) were called active. No stated cut-off is given here; in the data, active means inhibition above about 21%; inactive means the rest. For the sample, actives were picked, then their nearest neighbours and some compounds at random.

What follows are compounds tested against Receptor-interacting serine/threonine-protein kinase 2 (Homo sapiens) (UniProt O43353) (assay: inhibitors of RIPK2 association with NOD2 – fluorescence, CHO cells, BLA complementation, primary screen (AID 624267;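 further: 0% = vehicle only and 100% = reference blocker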)). Conditions: CHO BLA complementation NOD2-RIPK2, CCF4 ratio; at 4.98 µM; stronger effect = higher value.
Sequence of Receptor-interacting serine/threonine-protein kinase 2 (Homo sapiens) (O43353 whole entry, looked up): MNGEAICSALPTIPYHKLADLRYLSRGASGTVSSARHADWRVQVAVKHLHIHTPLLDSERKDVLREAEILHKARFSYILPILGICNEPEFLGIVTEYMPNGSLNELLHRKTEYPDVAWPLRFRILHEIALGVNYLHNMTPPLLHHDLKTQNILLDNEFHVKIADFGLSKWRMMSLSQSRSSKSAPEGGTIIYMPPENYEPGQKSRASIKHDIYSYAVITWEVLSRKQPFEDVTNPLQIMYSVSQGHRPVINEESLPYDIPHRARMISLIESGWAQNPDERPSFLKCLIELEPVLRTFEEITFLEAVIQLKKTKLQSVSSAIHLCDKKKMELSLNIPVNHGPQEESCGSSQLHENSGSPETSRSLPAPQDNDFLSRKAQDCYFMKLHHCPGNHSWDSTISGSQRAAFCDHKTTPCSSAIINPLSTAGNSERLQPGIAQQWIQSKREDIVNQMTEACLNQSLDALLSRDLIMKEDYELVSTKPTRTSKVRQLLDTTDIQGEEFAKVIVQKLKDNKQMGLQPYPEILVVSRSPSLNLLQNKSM

inhibition, active:
O=C(CSc1ncn[nH]1)Nc1nc(-c2cccc([N+](=O)[O-])c2)cs1 21.5%
O=C(/C=C/c1ccc(Cl)c([N+](=O)[O-])c1)c1ccc(O)cc1 28.9%
O=C(/C=C/Sc1ncn[nH]1)c1ccc(Cl)cc1 21.3%
O=C1C=C(c2ccc(Cl)cc2)C(=O)N1Nc1ccccc1 34.1%
O=C(NN=Cc1ccc(N2CCOCC2)cc1)c1cc2ccccc2cc1O 30.5%
CC[C@H]1CN2CCc3cc(OC)c(OC)cc3[C@@H]2C[C@@H]1C[C@H]1NCCc2cc(OC)c(OC)cc21 23.9%
Cc1cccc(CS(=O)(=O)c2ncc(Cl)c(C(=O)Nc3ccc(F)cc3)n2)c1 95.7%
O=C(CCN1CCc2ccccc2C(O)(c2ccccc2)C1)c1ccc2c(c1)OCCO2 (stereo not given) 26.2%
O=C1C(Cl)=C(Oc2ccccc2)C(=O)c2ccccc21 71.7%
COc1cc(NS(=O)(=O)c2ccc3ccccc3c2)c2ncccc2c1 29.3%
Cc1cccc2sc(N(CCCN(C)C)C(=O)CCS(=O)(=O)c3ccccc3)nc12 24.6%
O=C(/C=C/c1ccc(N2CCOCC2)cc1)c1ccccc1 30.6%
O=[N+]([O-])c1ccc(N/N=C/c2ccccc2)cc1 24.8%

inhibition, inactive:
O=C(CSc1ncn[nH]1)Nc1nsc(-c2ccccc2)n1 1.03%
CCOC(=O)C1=C(c2ccccc2)NC(=O)NC1c1cc(OCC)c(O)c([N+](=O)[O-])c1 (stereo not given) 6.34%
O=C(O)CC(Cc1ccccc1)C(=O)Nc1ccc([N+](=O)[O-])cc1 (stereo not given) -1.04%
O=C(CCN1C(=O)COc2ccccc21)NCCCN1CCN(c2ccc(F)cc2)CC1 -5.53%
Cn1c(Cc2cccc3ccccc23)nnc1SCC(=O)N1CCN(c2cccc(Cl)c2)CC1 2.05%
O=C1C(=O)N(c2ccccc2)c2ccccc21 9.77%
CCCCN(CCCC)CCCNC(=O)CN1C(=O)COc2ccc(S(=O)(=O)N3CCC(C)CC3)cc21 -2.68%
CC(C)N(Cc1nnc(-c2ccccc2Br)o1)C(=O)c1cc(Cl)nc2ccccc12 -10.3%
COc1ccccc1C(=O)NCCC(=O)NC1=NCCS1 -0.45%
Cc1ccccc1OCCOc1ccc([N+](=O)[O-])cc1/C=N/n1cnnc1 7.18%
CC(C)c1cc(C(=O)N/N=C/c2ccoc2)c(O)c(C(C)C)c1 -15.4%
Cc1ccsc1-c1cc(C(=O)O)c2c(ccc3ccccc32)n1 0.09%
CSc1ccccc1NC(=O)c1cnc2sc(C)cn2c1=O -0.62%
O=C(CN1CCc2cc3c(cc2C1)OCCCO3)Nc1ccccc1 -9.22%
CC(NC(=O)c1ccc(S(=O)(=O)Nc2ccccc2)cc1)c1ccc(S(N)(=O)=O)cc1 (stereo not given) 3.07%
NC(Cc1ccccc1)c1csc(Nc2cc(Oc3ccccc3)ncn2)n1 (stereo not given) -5.36%
CC(=O)N1c2ccccc2N(Cc2ccc([N+](=O)[O-])cc2)C(=O)C1(C)C -3.82%
CC(OC(=O)CNS(=O)(=O)/C=C/c1ccccc1)C(=O)Nc1ccc(S(=O)(=O)N2CCCC2)cc1 (stereo not given) -14.5%
Cc1cccc(NC(=O)Cn2c(=O)n(Cc3ccccc3)c(=O)c3c(C)c(C)sc32)c1 -1.85%
Cc1ccc(NC(=O)CCCNC(=O)c2ccc(Cl)cc2)cc1S(=O)(=O)N1CCOCC1 -6.45%
O=C(COc1ccccc1Cl)Nc1ccc(C(=O)c2ccc(C(=O)O)cc2)cc1 2.32%
Cc1cc(C)n(CC(O)COc2ccc(C(C)(C)C)cc2)n1 (stereo not given) -8.7%
O=C(CNS(=O)(=O)c1ccc2ccccc2c1)Nc1ccc(F)c(F)c1F -7.54%
Cc1cccc(N2O[C@H]3C=CC2CCCC3)n1 9.84%
O=S(=O)(c1ccc2c(c1)OCCO2)N1CCc2ccccc21 -1.2%
Cc1cc(C)nc(NC(=O)Nc2ccccc2C(F)(F)F)n1 7.62%
COCCN(C(=O)CSCc1ccc(C)cc1)c1c(N)n(CC(C)C)c(=O)[nH]c1=O -4.76%
CCCCCNC(=O)C(c1ccc(OC)cc1)n1c(=O)c(-c2ccccc2)nc2ccccc21 (stereo not given) -13.6%
CCOc1ccc(S(=O)(=O)N2CCN(C(=O)c3oc4ccccc4c3C)CC2)cc1 -8.52%
O=C(NN1C(=O)C2C3C=CC(O3)C2C1=O)c1ccccc1 (stereo not given) -0.12%
CS(=O)(=O)N(CC(=O)N1CCCC1)Cc1ccccc1 3.45%
CCO[C@@H]1OC(C(N)=O)=C[C@H](c2ccc(Br)cc2)[C@H]1CCCO -17.7%
O=C1/C(=C/c2cccs2)CCC1C1CCCC1 (stereo not given) -6.88%
O=C(Cn1nc(C(=O)O)c2ccccc2c1=O)Nc1ccc(F)cc1 -5.34%
COc1cc(/C=N/NC(=O)Nc2ccccc2)ccc1OCCOc1ccccc1C 9.59%
COc1cccc(C(=O)OCc2cc(=O)oc3c(C)c(C)ccc23)c1OC -0.79%
CCOc1ccc(CN2CCC(n3nccc3NC(=O)C3CC3)CC2)cc1CO -4.91%
O=C(COc1nsnc1N1CCOCC1)Nc1ccccc1Cl -6.94%
NC(CSC12CC3CC(CC(C3)C1)C2)C(=O)O (stereo not given) 2.91%
COc1ccc(C(C(=O)NCc2ccccc2)n2c(=O)c(-c3ccccc3)nc3ccccc32)cc1 (stereo not given) -6.05%
Cc1ccc(C(=O)N2CCC(n3nccc3NC(=O)Nc3cccc(F)c3)CC2)cn1 -2.88%
O=C(COC(=O)c1ccccc1NC(=O)c1ccco1)Nc1ccc2c(c1)OC(F)(F)O2 -2.03%
CN1CCC[C@@H]1CCO[C@](C)(c1ccccc1)c1ccc(Cl)cc1 14.6%
CC(=O)Oc1ccc(C)cc1N1C(=O)c2ccc(C(=O)O)cc2C1=O -5.17%
Cc1ccccc1CNC(=O)CCC(=O)N1Cc2ccccc2Oc2ncccc21 -3.11%
Cc1nnc(SCC(=O)NC2CCCC2)s1 -7.66%
CCCn1nc(Oc2nc(NC(C)C)nc(N(C)C)n2)ccc1=O -6.09%
